This passage reports composite z-score, composite Z-score and z-score results from PubChem BioAssay.

Calls of active or inactive are those of the source.

Test [1] has as its target Albumin (Bos taurus) (UniProt P02769). Put plainly: bovine serum albumin binders on microarray, profiling panel, artefact control for SMM control protein annotation, biochemical, small-molecule microarray, Alexa647 label, 635/667 nm fluorescence (AID 1118).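 Further: score merges 667 nm emission intensity and signal-to-noise per printed compound spot.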 The note with it: BSA-A647 binding, fluorescence 635 nm, higher = more signal.
Test [2] can be described thus: small-molecule microarray binders of probe aXIP, primary screen, biochemical, NeuroSMM set, 635/667 nm fluorescence (AID 1119).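 Further: probe is the protein aXip251-270 applied at 1 µg/mL to compound-printed slides; binding of probe to printed compounds measured as 667 nm fluorescence plus signal to noise.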 To be noted: higher = more signal, called active from +8 up or from −8 down.
A short description of test [3]: small-molecule binders of probe aNOTCH3, primary screen, biochemical, small-molecule microarray, 635/667 nm fluorescence (AID 1120).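 Further: probe is a biotin-tagged antibody raised against NOTCH3 rather than NOTCH3 protein; score merges spot fluorescence near 667 nm with spot signal to noise.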 The note with it: higher = more signal.
Test [4] in a line: small-molecule binders of probe aNOTCH2, primary screen, biochemical, small-molecule microarray, 635/667 nm fluorescence (AID 1121).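 Further: score merges feature fluorescence read at 667 nm with its signal to noise.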 The note with it: higher = more signal.
Test [5] deals with Carbonic anhydrase 2 (Homo sapiens) (UniProt P00918). The experiment in a line: CAII small-molecule binders, profiling panel, biochemical, small-molecule microarray, Alexa647-labelled CAII (AID 1122). To be noted: CAII-A647 binding fluorescence, higher = more signal.
Test [6] can be described thus: COS7 lysate on small-molecule microarray, probe aHis, 635 nm (AID 1123).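 Further: z-score combines 667nm fluorescence intensity with signal-to-noise per printed compound spot.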 To be noted: COS7 cell lysate, fluorescence, higher = more signal.
A short description of test [7]: compound binding in COS7 lysate, probe aLAP1, primary screen, cell lysate, small-molecule microarray (AID 1124).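 Further: lysate comes from COS7 cells expressing LAP1 and is applied at 0.3 µg/mL; score merges spot fluorescence near 667 nm with signal-to-noise over triplicate slides.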 To be noted: probe aLAP1, fluorescence, higher = more signal.
In test [8] the test system is Sam68 (KHDRBS1). The experiment in a line: Sam68 small-molecule binders, primary screen, biochemical, small-molecule microarray, 635 nm fluorescence (AID 1125).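 Further: score merges 667 nm channel intensity with signal to noise over triplicate slides.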 To be noted: small-molecule microarray binding, higher = more signal.
In test [9] the test system is Chordin-like protein 2 (CHRDL2). Put plainly: CHRDL2 small-molecule binders, primary screen, biochemical, small-molecule microarray, 635 nm fluorescence (AID 1126).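 Further: printed compound slides probed with Chrdl2 protein at 4 µg/mL for 1 h at 4 C; score merges 667 nm emission intensity with signal to noise over three replicate slides.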 The note with it: small-molecule microarray binding, fluorescence 635 nm; higher = more signal.
Test [10] concerns the target Concanavalin-A (Canavalia ensiformis) (UniProt P02866). Put plainly: ConA small-molecule binders, primary screen, artefact control for SMM control protein annotation, biochemical, small-molecule microarray, Alexa647 label, 635 nm (AID 1127).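 Further: z combines 667 nm emission intensity with signal-to-noise across three replicate slides.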 The note with it: ConA-A647 binding fluorescence, higher = more signal.
A short description of test [11]: anti-His antibody binders, primary screen, artefact control for SMM control protein annotation, biochemical, small-molecule microarray, 635 nm fluorescence (AID 1128).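 Further: score merges feature fluorescence with signal-to-noise for each printed compound spot.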 To be noted: anti-His Alexa647 antibody binding, higher = more signal.
The subject of test [12] is Human papillomavirus type 1a E7 protein (residues 1-88). The experiment in a line: HPV1a E7 small-molecule binders, primary screen, biochemical, small-molecule microarray, residues 1-88, 635 nm (AID 1129). The note with it: small-molecule microarray binding, fluorescence 635 nm; higher = more signal.
Test [13] deals with Focal adhesion kinase 1 (Homo sapiens) (UniProt Q05397). The experiment in a line: small-molecule microarray binders of FAK, primary screen, biochemical, 635/667 nm fluorescence, BSA, DTT (AID 1130).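 Further: composite of spot emission at 667 nm and signal to noise over triplicate slides.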 To be noted: PTK2 binding, 635 nm fluorescence, higher = more signal.
Chain of Focal adhesion kinase 1 (Homo sapiens) (Q05397 whole entry, looked up): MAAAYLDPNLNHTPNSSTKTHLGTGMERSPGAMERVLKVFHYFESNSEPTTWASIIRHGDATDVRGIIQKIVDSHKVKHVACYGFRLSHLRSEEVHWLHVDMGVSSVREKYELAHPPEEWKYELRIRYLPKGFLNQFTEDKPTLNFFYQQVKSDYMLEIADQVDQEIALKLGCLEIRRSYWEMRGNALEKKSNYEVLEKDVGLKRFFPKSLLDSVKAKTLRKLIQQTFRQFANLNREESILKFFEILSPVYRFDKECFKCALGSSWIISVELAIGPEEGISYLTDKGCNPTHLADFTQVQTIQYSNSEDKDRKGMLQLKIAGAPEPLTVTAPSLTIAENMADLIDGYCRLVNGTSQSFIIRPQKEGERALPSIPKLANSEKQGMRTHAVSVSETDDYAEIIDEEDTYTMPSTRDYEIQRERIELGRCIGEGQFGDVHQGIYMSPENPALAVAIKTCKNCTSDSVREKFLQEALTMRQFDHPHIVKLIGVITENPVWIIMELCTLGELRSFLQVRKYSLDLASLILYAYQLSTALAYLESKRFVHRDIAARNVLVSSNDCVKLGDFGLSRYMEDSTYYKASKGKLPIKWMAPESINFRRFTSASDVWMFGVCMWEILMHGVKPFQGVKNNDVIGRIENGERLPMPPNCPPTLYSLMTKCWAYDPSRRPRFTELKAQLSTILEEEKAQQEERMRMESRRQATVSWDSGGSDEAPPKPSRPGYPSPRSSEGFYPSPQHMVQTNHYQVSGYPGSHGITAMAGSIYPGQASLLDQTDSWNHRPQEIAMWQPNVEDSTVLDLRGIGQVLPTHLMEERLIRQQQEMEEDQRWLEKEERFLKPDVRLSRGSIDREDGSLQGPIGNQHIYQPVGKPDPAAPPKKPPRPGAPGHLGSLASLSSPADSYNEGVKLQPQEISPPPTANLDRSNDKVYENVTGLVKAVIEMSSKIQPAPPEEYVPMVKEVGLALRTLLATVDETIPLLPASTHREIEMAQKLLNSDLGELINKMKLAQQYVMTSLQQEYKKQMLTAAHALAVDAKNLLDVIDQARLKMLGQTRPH
The test system of test [14] is Fibrinogen (Alexa647-labelled). Put plainly: fibrinogen binders on compound microarrays, profiling panel, artefact control for SMM control-protein annotation, biochemical, small-molecule microarray, 635/667 nm fluorescence (AID 1131).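 Further: z-score merges 667 nm fluorescence with per-spot signal-to-noise over triplicate slides.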 The note with it: fibrinogen-A647 binding fluorescence, higher = more signal.
Test [15] deals with Follistatin (Homo sapiens) (UniProt P19883). Put plainly: follistatin binders on small-molecule microarrays, primary screen, biochemical, small-molecule microarray, 635/667 nm fluorescence (AID 1132). The note with it: FST binding, 635 nm fluorescence, higher = more signal.
Chain of Follistatin (Homo sapiens) (P19883 whole entry, looked up): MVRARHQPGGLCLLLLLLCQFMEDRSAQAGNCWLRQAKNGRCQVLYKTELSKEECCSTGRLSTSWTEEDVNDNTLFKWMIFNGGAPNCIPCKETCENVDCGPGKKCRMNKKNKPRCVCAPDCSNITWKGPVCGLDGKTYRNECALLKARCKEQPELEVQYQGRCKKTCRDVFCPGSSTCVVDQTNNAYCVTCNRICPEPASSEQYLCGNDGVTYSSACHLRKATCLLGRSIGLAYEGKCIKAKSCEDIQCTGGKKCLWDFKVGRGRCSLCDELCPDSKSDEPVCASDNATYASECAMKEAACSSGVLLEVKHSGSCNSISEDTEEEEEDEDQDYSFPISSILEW
For test [16], the target named is Fibroblast growth factor 2 (Homo sapiens) (UniProt P09038). The experiment in a line: FGF2 binders on small-molecule microarrays, primary screen, biochemical, small-molecule microarray, 635/667 nm fluorescence (AID 1133). The note with it: small-molecule microarray binding, FGF2, fluorescence 635/667; higher = more signal.
Chain of Fibroblast growth factor 2 (Homo sapiens) (P09038 whole entry, looked up): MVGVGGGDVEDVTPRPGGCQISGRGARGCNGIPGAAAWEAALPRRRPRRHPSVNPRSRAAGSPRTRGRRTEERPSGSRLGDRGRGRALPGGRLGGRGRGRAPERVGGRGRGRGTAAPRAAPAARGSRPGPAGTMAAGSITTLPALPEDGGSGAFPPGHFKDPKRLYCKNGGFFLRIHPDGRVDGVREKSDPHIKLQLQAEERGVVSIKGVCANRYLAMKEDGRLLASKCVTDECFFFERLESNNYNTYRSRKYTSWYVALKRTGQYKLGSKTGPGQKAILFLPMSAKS
Test [17] can be described thus: mitochondrial membrane potential change in A549 cells, profiling panel, cell-based, JC-1 fluorescence, basal, 24 h, 100 nL (AID 1138).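 Further: A549 lung adenocarcinoma cells under basal conditions with no added stimulus; test concentration not given here.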 To be noted: higher = more signal.
For test [18], the system named is Lefty1. Put plainly: Lefty1 binders on small-molecule microarrays, primary screen, biochemical, small-molecule microarray, 635/667 nm fluorescence (AID 1139). To be noted: small-molecule microarray binding, fluorescence 635/667; higher = more signal.
The test system of test [19] is wheat germ agglutinin (Triticum aestivum), Alexa647-labelled. The experiment in a line: wheat germ agglutinin binders on compound microarrays, profiling panel, artefact control for SMM control-protein annotation, biochemical, small-molecule microarray, 635/667 nm fluorescence (AID 1140).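 Further: score merges 667 nm feature emission with signal to noise over triplicate slides.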 To be noted: WGA-A647 binding, 635 nm fluorescence, higher = more signal.
In test [20] the target is Luciferin 4-monooxygenase (Photinus pyralis) (UniProt P08659). Put plainly: firefly luciferase enzyme inhibitors, primary screen, biochemical, luminescence, purified enzyme, 2006 set (AID 1141).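 Further: cell-free assay with purified firefly luciferase at 100 ng per well in PBS; test concentration not given here.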 The note with it: SteadyGlo luminescence, 30 min, higher = more signal, called active from +8 up or from −8 down.
Chain of Luciferin 4-monooxygenase (Photinus pyralis) (P08659 whole entry, looked up): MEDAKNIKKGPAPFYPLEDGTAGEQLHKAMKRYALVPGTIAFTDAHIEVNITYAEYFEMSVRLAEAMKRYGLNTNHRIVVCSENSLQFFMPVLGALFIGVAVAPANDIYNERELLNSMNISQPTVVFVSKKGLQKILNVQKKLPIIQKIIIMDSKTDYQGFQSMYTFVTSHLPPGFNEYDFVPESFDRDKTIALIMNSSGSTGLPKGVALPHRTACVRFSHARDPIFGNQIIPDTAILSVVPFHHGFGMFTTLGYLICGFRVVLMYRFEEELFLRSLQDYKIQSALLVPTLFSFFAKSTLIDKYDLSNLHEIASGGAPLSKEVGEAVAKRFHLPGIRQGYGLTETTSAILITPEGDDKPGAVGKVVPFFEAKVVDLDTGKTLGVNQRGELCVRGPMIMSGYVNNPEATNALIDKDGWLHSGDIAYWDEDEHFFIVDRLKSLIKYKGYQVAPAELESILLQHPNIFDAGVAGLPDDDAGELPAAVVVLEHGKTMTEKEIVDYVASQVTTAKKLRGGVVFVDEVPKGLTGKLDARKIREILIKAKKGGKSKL

Chain of Concanavalin-A (Canavalia ensiformis) (P02866 whole entry, looked up): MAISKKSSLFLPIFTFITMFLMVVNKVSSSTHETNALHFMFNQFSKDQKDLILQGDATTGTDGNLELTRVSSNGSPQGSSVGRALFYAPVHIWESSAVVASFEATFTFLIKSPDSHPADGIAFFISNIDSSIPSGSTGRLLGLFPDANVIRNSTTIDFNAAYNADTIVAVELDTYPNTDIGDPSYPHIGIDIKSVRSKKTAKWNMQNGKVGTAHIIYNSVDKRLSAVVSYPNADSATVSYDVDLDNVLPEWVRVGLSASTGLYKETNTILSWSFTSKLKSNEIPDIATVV
Chain of Albumin (Bos taurus) (P02769 whole entry, looked up): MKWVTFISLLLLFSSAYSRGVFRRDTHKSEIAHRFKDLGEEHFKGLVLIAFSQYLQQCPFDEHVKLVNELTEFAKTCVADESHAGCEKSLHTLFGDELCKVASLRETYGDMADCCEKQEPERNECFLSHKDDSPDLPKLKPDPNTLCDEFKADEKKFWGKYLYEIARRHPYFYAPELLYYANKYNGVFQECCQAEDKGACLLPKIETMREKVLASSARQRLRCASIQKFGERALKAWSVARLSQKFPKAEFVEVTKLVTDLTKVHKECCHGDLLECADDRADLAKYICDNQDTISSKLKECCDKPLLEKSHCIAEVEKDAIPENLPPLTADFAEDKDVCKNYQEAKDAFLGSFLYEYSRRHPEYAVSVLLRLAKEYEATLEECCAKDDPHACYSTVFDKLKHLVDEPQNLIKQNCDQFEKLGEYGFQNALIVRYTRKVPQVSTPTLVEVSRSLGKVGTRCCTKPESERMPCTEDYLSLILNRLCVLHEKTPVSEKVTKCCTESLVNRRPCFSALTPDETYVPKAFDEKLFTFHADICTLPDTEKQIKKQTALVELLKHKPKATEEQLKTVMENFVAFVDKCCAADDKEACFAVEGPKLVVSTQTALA

With `CN1C(=O)C2C=CC(C(O)c3ccc(F)cc3)N(Nc3ccccc3)C2C1=O` (stereo not given), the composite z-score in test [1] was 0.884; in [3], 0.0562; in test [4], -0.14; in [5] it was 0.721; in test [6], 1.64; in test [7], -0.481. In addition, the composite z-score in test [8] is 0.57; in test [9], -0.623; in [10], 0.808; in test [11], 2.27; in test [12] it was 1.14; in test [13], 1.04. For the same molecule, the composite z-score in [14] was 0.802; in test [15] it was 0.576; in test [16], -0.319; in [18], 0.253; in test [19], 0.0088. Moreover, the composite Z-score in [2] was 0.21 (inactive). Moreover, the z-score in test [17] was -0.575; in test [20], -0.112 (inactive).
Turning to `COCCOC(=O)N1C(=O)[C@@]2(c3cc(C#CC4=CCCCC4)ccc31)[C@H](c1ccc(O)cc1)N1[C@H](c3ccccc3)[C@H](c3ccccc3)OC(=O)[C@H]1[C@@H]2C(=O)N1CCN(c2ncccn2)CC1`, the composite z-score was -1.34 in [1]; -0.345 in test [3]; -0.156 in [4]; -0.391 in test [5]; -0.147 in test [6]; 0.601 in test [7]. Besides, the composite z-score in test [8] is -0.535; in [9], -1.21; in [10], -0.217; in test [11], -0.849; in [12], -1.1; in [13], -0.415. The composite z-score in test [14] was -0.805; in test [15], -1.02; in [16], -0.958; in [18] it was -1.14; in test [19], -0.649. The composite Z-score in test [2] was -0.551 (inactive). In addition, the values for the z-score in test [17] and in [20] were 0.381 and 1.18 (inactive), respectively.
Turning to `COC(=O)[C@@]1(Cc2ccccc2)[C@H]2c3cc(C(=O)N(C)C)n(CCN4CNCC4=O)c3C[C@H]2CN1C(=O)c1ccccc1`, the composite z-score in test [1] was 0.984; in [3], 0.571; in test [4] it was 0.37; in test [5], 0.826; in [6] it was -0.325; in test [7], 1.26. In addition, the composite z-score in test [8] is -0.764; in [9], -1.16; in test [10] it was -1.42; in test [11], 3.19; in test [12] it was 0.644; in test [13], -0.619. Further, the composite z-score in test [14] is -1.2; in test [15] it was -0.64; in test [16] it was -0.8; in test [18] it was -2.13; in test [19] it was 1.45. The composite Z-score in [2] is 0.0052 (inactive). Further, the z-score in test [17] is 0.697; in test [20], 0.394 (inactive).
Take `COC(=O)[C@@]1(Cc2ccccc2)[C@@H]2C(=CC(=O)[C@H]2CC(=O)C(=O)N(C)C)CN1C(=O)c1ccccc1`: the composite z-score in test [1] was 0.93; in test [3], 0.462; in [4], 0.23; in test [5] it was 0.808; in test [6], 2.61; in [7] it was 0.931. In addition, the composite z-score in test [8] was 1.2; in test [9] it was -0.202; in [10] it was 1.08; in test [11], 2.15; in test [12] it was 1.25; in test [13], 0.745. Besides, the composite z-score was 0.0523 in test [14]; 0.324 in [15]; -0.147 in test [16]; -0.271 in test [18]; 0.407 in test [19]. Besides, the composite Z-score in test [2] is -0.0478 (inactive). Also, the z-score in [17] was -0.312; in test [20] it was -21 (active).
With `CN(C)C(=O)[C@@]1(CCS(=O)(=O)c2ccccc2)N=C(c2ccc(OCCCO)cc2)O[C@H]1c1ccccc1`, the composite z-score was 1.02 in test [1]; 0.413 in test [3]; -0.115 in [4]; 0.646 in [5]; 2.15 in test [6]; 0.862 in test [7]. For the same molecule, the composite z-score in test [8] was 1.16; in test [9] it was -0.98; in test [10], 0.761; in test [11], 2.36; in test [12], 1.23; in [13], 0.365. Moreover, the composite z-score in test [14] is 0.983; in test [15] it was 1.02; in test [16], -0.663; in test [18], -0.502; in test [19], 1.18. Further, the composite Z-score in test [2] is 1.19 (inactive). The z-score was 0.635 in [17] and -0.525 (inactive) in test [20].
Turning to `C=CCOC(=O)[C@H]1[C@@H]2C(=O)O[C@@H](c3ccccc3)[C@@H](c3ccccc3)N2[C@@H](c2ccc(OCCOC(=O)[C@H]3C[C@H]4C(=O)N[C@@H](CCCCNC(C)=O)C(=O)N4[C@H]3c3ccc(O)cc3)cc2)[C@]12C(=O)Nc1ccccc12`, the composite z-score is -1.06 in test [1]; 0.0076 in test [3]; -0.112 in test [4]; 0.634 in test [5]; 1.19 in [6]; -0.549 in [7]. Moreover, the composite z-score turned out to be 1.3 in test [8]; 0.998 in [9]; 1.16 in test [10]; 2.7 in test [11]; 1.12 in test [12]; 0.765 in test [13]. Also, the composite z-score in test [14] is 0.732; in [15], 1.4; in test [16], 1.63; in [18], 1.1; in [19], 0.538. Also, in test [2], the composite Z-score is 1.09 (inactive). Further, the results for the z-score in test [17] and in test [20] were -1.16 and -2.37 (inactive), respectively.
